Assay results from PubChem BioAssay (NCI).
Compounds without any hit were thinned out: in the full panel of roughly 79,000, 15% have a hit. Unmarked numbers belong to inactive results. Calls of active or inactive are those of the source. No stated cut-off is given here; in the data, active means growth inhibition above about 70%; inactive means the rest.

Columns and labels:
[1] = NCI Yeast Anticancer Drug Screen. Data for the rad50 strain (AID 155);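 further: 0% = growth of vehicle-only cultures of the same strain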; conditions: S. cerevisiae rad50 strain growth inhibition; at 50.0 µM; stronger effect = higher value
Outline: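 DNA repair mutant yeast, compound exposure, growth read-out; inhibition is taken relative to vehicle.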

[2] = NCI Yeast Anticancer Drug Screen. Data for the mec2-1 strain (AID 157); conditions: S. cerevisiae mec2-1 strain, at 50.0 µM, stronger effect = higher value
Outline: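 Yeast mec2-1 mutant treated with compound. Readout: growth inhibition vs vehicle controls.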

[3] = NCI Yeast Anticancer Drug Screen. Data for the sgs1 mgt1 strain (AID 161);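 further: 0% = growth of cultures given vehicle only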; conditions: S. cerevisiae sgs1 mgt1 strain, at 50.0 µM, stronger effect = higher value
Outline: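 Mutant yeast exposed to compound; growth scored against vehicle-only wells.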

[4] = NCI Yeast Anticancer Drug Screen. Data for the cln2 rad14 strain (AID 165);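 further: 0% = growth equal to vehicle treated cultures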; conditions: S. cerevisiae cln2 rad14 strain, at 50.0 µM, stronger effect = higher value
Outline: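 cln2 rad14 yeast strain; compound exposure; growth inhibition read vs vehicle controls.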

[5] = NCI Yeast Anticancer Drug Screen. Data for the bub3 strain (AID 167); conditions: S. cerevisiae bub3 mutant strain, at 50.0 µM, stronger effect = higher value
Outline: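 In this screen, a yeast mutant lacking normal mitotic checkpoint function is challenged with compound. Relative growth versus vehicle gives the inhibition value.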

[6] = NCI Yeast Anticancer Drug Screen. Data for the mlh1 rad18 strain (AID 175); conditions: S. cerevisiae mlh1 rad18 strain growth inhibition; at 50.0 µM; stronger effect = higher value
Outline: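 Yeast w/ defined DNA-repair lesions; compound exposure; growth vs vehicle controls → % inhibition.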

Row | SMILES | growth inhibition [1] | growth inhibition [2] | growth inhibition [3] | growth inhibition [4] | growth inhibition [5] | growth inhibition [6]
1 | CC(=O)OC1COC([n+]2cccc(C(N)=O)c2)C(OC(C)=O)C1OC(C)=O (stereo not drawn) | -36.5% | -22.7% | -25.9% | -32.6% | -9.95% | -20%
2 | CCc1cccc(C(C)(C)C)c1NC(=S)NC=C(C#N)C#N | 27.9% | -11.6% | 36.8% | 26.8% | 17.6% | 45.8%
3 | COc1cc2c(cc1C)C1=C(C)C(=O)OC1[C@@H](O)[C@@H]2C (stereo partly drawn) | 16.9% | 11.6% | 18.4% | 3.45% | 18.9% | 18.8%
4 | C[N+](C)(C)CC(=O)N/N=C(/CC(=O)CC(C1=C(O)c2ccccc2OC1)c1ccccc1)C(=O)Nc1cccc(Cl)c1 (stereo not drawn) | 58% | 39.5% | 27.7% | 34.4% | 28.4% | 5.5%
5 | O=C1C2=C(Nc3ccccc3N2)OC1c1ccc2c(c1)OCO2 (stereo not drawn) | 4.15% | -9.95% | -20.1% | -7.9% | -29.4% | -0.1%
6 | CCc1nc2c([nH]1)c(=O)n(C)c(=O)n2C | 35% | -4.6% | 11.6% | 16.5% | -20.6% | 20.4%
7 | O=[N+]([O-])c1cc(Cl)c(Cl)c(Cl)c1Cl | 17.1% | 3.4% | -1% | 14.8% | 7.3% | 31.4%
8 | CC(=O)O.Cl.NC1C([O-])OC(CO)C(O)C1O.O=C1OC(C(O)CO)C([O-])=C1[OH2+].[Cu+2] (stereo not drawn) | 21.3% | 8.3% | -9.6% | 5.95% | 5.05% | 17.2%
9 | CC(C)(O)C(Br)(Br)Br | 0.2% | 3.7% | -22.4% | -33% | -21.9% | 32.1%
10 | O=C(O)c1ccccc1C(=O)CC(O)(C(F)(F)F)C(F)(F)F | -20.6% | 9.9% | -1.5% | -31.3% | -10.9% | -20.9%
11 | COC(=O)c1cc(-c2ccccc2)nc2c(Cl)cc(Cl)cc12 | -4.4% | -12.1% | -5.55% | -28.6% | 11.7% | -14.4%
12 | CC1CC(OC(=O)c2ccccc2)CCC1=O (stereo not drawn) | -5.6% | -2.85% | -7.65% | 14.5% | 15.6% | -7.8%
13 | CCC(C)(C)c1ccc(O)c(CNCCO)c1 | 26.8% | -2.55% | 2.9% | -18.9% | 7.55% | 8.85%
14 | Nc1ccc(S(=O)(=O)O)cc1 | -20.6% | 3.85% | 2.35% | -29.3% | -6.75% | -2.55%
15 | CC(=O)CC(=O)NC(C)(C)C | 16.6% | -33% | -16.4% | -13.2% | 2.85% | 7.7%
16 | CCC[C@H]1C(=O)N=C(N)N1C(=O)OCc1ccccc1 | 0.9% | 2.9% | -5.5% | -28.3% | -3.3% | -7%
17 | COc1cc(CN(c2ccccc2C(=O)O)S(=O)(=O)c2ccc(C)cc2)ccc1[N+](=O)[O-] | 43.9% | 2.65% | 38.2% | -19.6% | -4.5% | 35.6%
18 | COC(=O)c1ccccc1NC(=NC1CCCCCC1)NS(=O)(=O)c1ccc(C)cc1 | 30.4% | 11.2% | -13.8% | -8.15% | 0.3% | -31.3%
19 | N#CC1(c2ccc(Cl)cc2)CCC1 | 11.7% | 6.15% | 19.8% | 19.9% | 27.5% | 8.6%

Row | SMILES | growth inhibition [1] | growth inhibition [2] | growth inhibition [3] | growth inhibition [4] | growth inhibition [5] | growth inhibition [6]
20 | NC(C(=O)O)C(C(F)(F)F)C(F)(F)F (stereo not drawn) | 0.95% | -15.2% | 4.5% | 1.55% | -15.7% | 6.5%
21 | NC(=O)c1ccc(S(=O)(=NS(=O)(=O)c2ccccc2)c2ccc(C(N)=O)cc2)cc1 | 4.2% | -8.4% | -11.8% | -62.8% | -25.6% | -1.6%
22 | CC(=O)OC1CCC2(C)C3C/C(=N\O)C4(C)C(C(C)OC(C)=O)CCC4C3CCC2(C)C1 (stereo not drawn) | 95.3% (active) | 96.7% (active) | 96% (active) | 91.8% (active) | 93.2% (active) | 95.9% (active)
23 | CC1(C)CC(=O)C(/C(=N/NC(=S)NN)C(=O)Nc2nc3ccc([N+](=O)[O-])cc3s2)C(=O)C1 | 35.8% | 20.2% | -15.2% | -26.9% | 1% | 16.4%
24 | Cc1cc(C)c(NC(N)=S)cc1C | 7.65% | -23.2% | -5.35% | -7.7% | -5.55% | 7.55%
25 | CCOC(=O)C(CC(C)C)NC(=O)c1cnc2ccccc2c1 (stereo not drawn) | 26.6% | -0.7% | 25.6% | -13.8% | 26.2% | 21.9%
26 | NC1(c2ccccc2)CON=C(c2ccccc2)C1 (stereo not drawn) | 17.2% | 5.85% | -5.8% | -15.8% | 1.4% | 16.9%
27 | COc1ccc(C)cc1NC(=S)NC(=O)C(C)Oc1ccccc1 (stereo not drawn) | 11.8% | 46.5% | 59.5% | -27% | 28.6% | 32.9%
28 | CS(=O)(=O)OC(OS(C)(=O)=O)(OS(C)(=O)=O)OS(C)(=O)=O | 15.9% | 6.2% | 0.65% | -7.9% | -2.4% | 9.3%
29 | OCC1c2ccccc2C(CO)c2c1ccc1ccccc21 (stereo not drawn) | -0.3% | -2.3% | -7.1% | 11.1% | -9.15% | 4.45%
30 | NC(N)=NCC1CCCCCCN1 (stereo not drawn) | -9.2% | -20.7% | -21.1% | 18.6% | -12.6% | 12.9%
31 | Nc1cc(=S)nc(N)[nH]1 | 20.2% | -6.75% | 22.4% | 9.55% | 20.6% | 28.9%
32 | C=C1C(=O)C[C@H]2[C@H]3CC[C@H](C(=O)O)[C@]12CC3(C)C | 90.8% (active) | 93.8% (active) | 93.8% (active) | 87.7% (active) | 92.2% (active) | 92.1% (active)
33 | CCN(CC)c1ccc(-c2ccccc2)cc1 | 28.1% | 5.4% | -8.45% | -69.4% | 2.9% | 8.5%
34 | CN(C)Cc1nsc(N(C)C)n1 | -4.9% | -9.1% | -34.2% | -50% | -19.1% | -13.2%
35 | CC(C)(Cc1ccc(Cl)cc1)NC(N)=O | -35.5% | -73.7% | -21.4% | 3.1% | -44.1% | -31.8%
36 | CCCCNc1ccc2c(c1)Cc1ccccc1-2 | 18.9% | -4.1% | 15.8% | 3.25% | -18.8% | -8.35%
37 | COc1cc(C(C)O)c[n+](CCc2c[nH]c3ccccc23)c1 (stereo not drawn) | -30% | -19.5% | -45.9% | -8.1% | -28% | -36.5%
38 | O=C(c1ccc(Cl)cc1Cl)N(/N=C/C=C/c1ccccc1)c1nnc(-c2ccccc2)c(-c2ccccc2)n1 | -17.1% | 8.8% | -21.3% | 32.5% | 2.2% | 13%
